The panel holds about 83,000 compounds, 20% with a hit somewhere; the sample as a whole holds those more often.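 Cell lines were cultured in 96-well plates, exposed to a single compound concentration, and assessed for percent growth 48 hours later.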 Unmarked numbers belong to inactive results. The source made the active and inactive calls. How the source made its calls: active means growth percent below 10; inactive means the rest.
The compounds below were run on HL-60(TB) leukemia (assay: NCI-60 one-dose screen, 48 h (100 = growth as untreated, 0 = no growth, -100 = all killed)). Conditions: 10 µM unless noted.

SMILES	growth
O=S(=O)(NCCCNc1nccc(-c2c(-c3cccc(F)c3)nc3occn23)n1)c1ccc(F)cc1	5.83% (active)
O=C1NN(c2ccccc2)C(c2cccnc2)=N/C1=C\c1cccnc1	104%
CCCC(=O)OCC(COC(=O)CCC)OC(=O)CCC	100%
COc1cc2c(cc1I)-c1c(cc(OC)c(OC)c1OC)CC[C@@H]2NC(C)=O	6.93% (active)
COc1cc2cc(c1Cl)N(C)C(=O)C[C@H](OC(=O)[C@H](C)N(C)C(C)=O)[C@]1(C)O[C@H]1[C@H](C)[C@@H]1C[C@@](O)(NC(=O)O1)[C@H](OC)C=C/C=C(\C)C2	-25.6% (active)
O=[N+]([O-])c1cccc(-c2cc(-c3cc(Br)ccc3O)[nH]n2)c1	-17.1% (active)
Cc1ccc(-n2c(-c3ccccc3)c(-c3ccccc3)c3c(SCC(=O)n4[nH]c(N)cc4=O)ncnc32)cc1	102%
COc1ccc(/C=C/C(=O)c2ccc(Nc3nc(Nc4ccc(F)cc4)nc(Nc4ccc(Cl)cc4)n3)cc2)cc1	-0.226% (active)
O=C1/C(=C/c2ccc([N+](=O)[O-])cc2)COc2ccc(O)c(O)c21	-14.6% (active)
C=CC1(C)C(O[Si](C)(C)C(C)(C)C)CC2C3OC(=O)NC31c1cccc3c1[C@H](C(=O)N3C)C2(C)C (stereo not given in full)	22.9%
O=C(N=Nc1c(O)[nH]c2ccccc12)c1cc(-c2ccccc2)on1	97.5%
COc1ccc(/C=C/C(=O)c2ccc3cc(OC)c(OC)cc3c2)cc1OC	44.7%
CN(C)c1ccc(/C=C\c2ccnc3ccccc23)cc1	26.1%
Fc1ccc(NCCS)cc1	100%
CNC(=O)c1cc(Oc2cccc3nc(NC(=O)Nc4ccc(F)cc4F)ccc23)ccn1	81.8%
O=C(C[n+]1ccn(CC(OCc2ccc(Cl)cc2Cl)c2ccc(Cl)cc2Cl)c1)c1ccc(F)cc1 (stereo not given)	-51.8% (active)
O=C(Nc1cccc(C(F)(F)F)c1)Nc1ccc(OCc2nnc(-c3ccc(Cl)cc3)o2)c(F)c1	92.5%
Cc1nn(-c2ccccc2)c2c1N=c1s/c(=C\c3cn(-c4ccccc4)nc3-c3ccc(Cl)cc3)c(=O)n1C(C)N2 (stereo not given)	78.5%
COc1cc(C2C3CC4CCCC[C@H]4N3[C@@]3(C(=O)Nc4cc(Cl)ccc43)C2C(=O)c2nc3ccccc3[nH]2)cc(OC)c1OC (stereo not given in full)	21.8%
CS(=O)(=O)c1ccc(/C(=N/NC(N)=S)c2ccc(F)cc2)cc1	99.1%

SMILES	growth
CCN1CCN(CCNc2nccc(-c3c(-c4cccc(OC)c4)nc4occn34)n2)S1(=O)=O	119%
c1cnc2[nH]cc(-c3nc(-c4ccsc4)cs3)c2c1	104%
CC(C)(C)n1cc(-c2ccnc(NCCCNS(=O)(=O)c3ccc(C(F)(F)F)cc3)c2)c(-c2cccc(F)c2)n1	94.6%
CCn1c2ccc(N(C)C)cc2c2cc(N(C)C)ccc21	66.1%
CC(=O)Nc1ccc(-c2cc3c(NCc4ccc(F)cc4)ncnc3s2)cc1	89.1%
CCCCCCCC/C=C\CCCCCCCCOc1ccc(CC(=O)NCC[N+]2(C)CCOCC2)cc1	-14% (active)
CCN1CCN(c2nc(C)cc(N(CCNc3ccnc4cc(Cl)ccc34)Cc3ccc4c(c3)OCO4)n2)CC1	-57.7% (active)
CCOC(=O)/C(=C\c1ccc2ccccc2c1)P(=O)(OCC)OCC	8.83% (active)
CN(C)Cc1c(-c2ccccc2)[nH]c2ccccc12	92.9%
Cn1nc(CC#N)c2c(=N)n(N)cnc21	84.4%
COc1ccc(C(=O)/C=C/c2sc(Cl)nc2Cl)cc1	32.3%
Fc1ccc(-c2cc(C(Cl)Cl)no2)cc1	136%
CC(=O)O.[In]	93.4%
c1ccc(/C(=N\N=C(/c2ccccc2)c2cccs2)c2cccs2)cc1	91.1%
CCN1C(=O)N(CC)C2C1NN=c1s/c(=C\c3ccc(F)cc3)c(=O)n12 (stereo not given)	-47% (active)
COc1ccc(-c2nnc(SCC(=O)Nc3ccc(C(=O)/C=C/c4ccc(OC)c(OC)c4)cc3)o2)cc1	74.7%
CN(C)c1ccc(/C=C2/C=C(c3ccccc3)OC2=O)cc1	4.38% (active)
Cc1cc(N2CCCCC2)nc(NC2CCCC(Nc3ccnc4cc(Cl)ccc34)C2)n1 (stereo not given)	-63.6% (active)
O=C(CC1(O)C(=O)Nc2c(Cl)ccc(Cl)c21)c1ccc(Cl)cc1Cl (stereo not given)	80.8%
O=C(N/N=C/c1ccc(O)c(O)c1)c1sc2ccccc2c1Cl	4.17% (active)

— PubChem BioAssay (NCI)
